Results from PubChem BioAssay AID1159580 (chemical genetic matrix, 2015).
Where “and” joins values, the source holds several entries; their conditions need not be identical. Identical values can stand only once. In all, about 5,500 compounds went through this assay and about 2,000 (36%) were called active. Roughly 18% stayed inconclusive and do not appear here. Rule as the data show it: active = normalized growth mostly below about 0.91 (no sharp cut-off); inconclusive = no clear call, values can overlap the other calls; inactive = mostly above about 0.92. Some of the results follow.

Assay: chemical genetic growth profiling, strain panel (AID 1159580);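 also: tested at 20 µM; growth read once vehicle control cultures reached saturation at 30 °C; 1 = growth at the plate median or of vehicle wells; lower values mean less growth of the strain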
Details: S. cerevisiae deletion strains, growth OD

Question: For `CC(=O)[C@H]1CCC2C3CCC4=CC(=O)CC[C@]4(C)C3CC[C@@]21C` (some centres not stated), which normalized growth (locus YAL013W, strain DEP1, stronger effect = lower value) is on record?
Answer: 0.963 (inactive)

Question: What about the normalized growth (locus YAL021C, strain ccr4, stronger effect = lower value) of the same compound?
Answer: 0.901 (active)

Question: And the normalized growth (locus YAL026C, strain drs2, stronger effect = lower value)?
Answer: 0.936 (inactive)

Question: What about the normalized growth (locus YAL030W, strain snc1, stronger effect = lower value) of the same compound?
Answer: 0.975 (inactive)

Question: And the normalized growth (locus YBL061C, strain skt5, stronger effect = lower value)?
Answer: 0.968 (inactive)

Question: And the normalized growth (locus YBR009C, strain hhf1, stronger effect = lower value)?
Answer: 0.909 (inactive)

Question: What about the normalized growth (locus YBR021W, strain FUR4, stronger effect = lower value) of the same compound?
Answer: 0.93 (inactive)

Question: And the normalized growth (locus YBR023C, strain chs3, stronger effect = lower value)?
Answer: 0.957 (inactive)

Question: What about the normalized growth (locus YBR171W, strain sec66, stronger effect = lower value) of the same compound?
Answer: 0.933 (inactive)

Question: What about the normalized growth (locus YBR229C, strain ROT2, stronger effect = lower value) of the same compound?
Answer: 0.981 (inactive)

Question: And the normalized growth (locus YBR231C, strain swc5, stronger effect = lower value)?
Answer: 0.951 (inactive)

Question: And the normalized growth (locus YBR279W, strain paf1, stronger effect = lower value)?
Answer: 0.994 (inactive)

Question: And the normalized growth (locus YCL011C, strain gbp2, stronger effect = lower value)?
Answer: 0.971 (inactive)

Question: And the normalized growth (locus YCL016C, strain dcc1, stronger effect = lower value)?
Answer: 0.963 (inactive)

Question: And the normalized growth (locus YCL029C, strain bik1, stronger effect = lower value)?
Answer: 0.735 (active)

Question: What about the normalized growth (locus YCL061C, strain MRC1, stronger effect = lower value) of the same compound?
Answer: 0.955 (inactive)

Question: What about the normalized growth (locus YCL069W, strain vba3, stronger effect = lower value) of the same compound?
Answer: 0.976 (inactive)

Question: What about the normalized growth (locus YCR088W, strain abp1, stronger effect = lower value) of the same compound?
Answer: 0.99 (inactive)

Question: And the normalized growth (locus YDL005C, strain med2, stronger effect = lower value)?
Answer: 0.987 (inactive)

Question: And the normalized growth (locus YDL035C, strain GPR1, stronger effect = lower value)?
Answer: 0.936 (inactive)

Question: What about the normalized growth (locus YDL040C, strain nat1, stronger effect = lower value) of the same compound?
Answer: 0.981 (inactive)

Question: What about the normalized growth (locus YDL074C, strain BRE1, stronger effect = lower value) of the same compound?
Answer: 0.862 (inactive)

Question: What about the normalized growth (locus YDL101C, strain DUN1, stronger effect = lower value) of the same compound?
Answer: 0.977 (inactive)

Question: What about the normalized growth (locus YDL134C, strain PPH21, stronger effect = lower value) of the same compound?
Answer: 0.962 (inactive)

Question: And the normalized growth (locus YDL185W, strain tfp1, stronger effect = lower value)?
Answer: 0.923 (inactive)

Question: What about the normalized growth (locus YDL192W, strain arf1, stronger effect = lower value) of the same compound?
Answer: 0.719 (active)

Question: And the normalized growth (locus YDR001C, strain nth1, stronger effect = lower value)?
Answer: 0.98 (inactive)

Question: And the normalized growth (locus YDR069C, strain doa4, stronger effect = lower value)?
Answer: 0.963 (inactive)

Question: What about the normalized growth (locus YDR101C, strain arx1, stronger effect = lower value) of the same compound?
Answer: 0.908 (active)

Question: And the normalized growth (locus YDR137W, strain rgp1, stronger effect = lower value)?
Answer: 0.49 (active)

Question: What about the normalized growth (locus YDR150W, strain NUM1, stronger effect = lower value) of the same compound?
Answer: 0.983 (inactive)

Question: What about the normalized growth (locus YDR159W, strain sac3, stronger effect = lower value) of the same compound?
Answer: 0.879 (inactive)

Question: And the normalized growth (locus YDR162C, strain NBP2, stronger effect = lower value)?
Answer: 0.583 (active)

Question: And the normalized growth (locus YDR195W, strain ref2)?
Answer: 1.29 [resistant] (active)

Question: What about the normalized growth (locus YDR297W, strain sur2, stronger effect = lower value) of the same compound?
Answer: 0.972 (inactive)

Question: And the normalized growth (locus YDR318W, strain mcm21, stronger effect = lower value)?
Answer: 0.671 (active)

Question: And the normalized growth (locus YDR334W, strain swr1, stronger effect = lower value)?
Answer: 0.985 (inactive)

Question: And the normalized growth (locus YDR335W, strain msn5, stronger effect = lower value)?
Answer: 0.948 (inactive)

Question: What about the normalized growth (locus YDR388W, stronger effect = lower value) of the same compound?
Answer: 0.854 (active)

Question: And the normalized growth (locus YDR392W, strain spt3, stronger effect = lower value)?
Answer: 0.247 (active)

Question: And the normalized growth (locus YDR502C, strain sam2, stronger effect = lower value)?
Answer: 0.77 (active)

Question: And the normalized growth (locus YEL003W, strain gim4, stronger effect = lower value)?
Answer: 0.931 (inactive)

Question: And the normalized growth (locus YEL037C, strain rad23, stronger effect = lower value)?
Answer: 0.974 (inactive)

Question: And the normalized growth (locus YEL061C, strain CIN8 (second series), stronger effect = lower value)?
Answer: 0.972 (inactive)

Question: And the normalized growth (locus YEL061C, strain CIN8, stronger effect = lower value)?
Answer: 0.971 (inactive)

Question: What about the normalized growth (locus YER015W, strain faa2, stronger effect = lower value) of the same compound?
Answer: 0.969 (inactive)

Question: And the normalized growth (locus YER016W, strain bim1, stronger effect = lower value)?
Answer: 0.953 (inactive)

Question: And the normalized growth (locus YER110C, stronger effect = lower value)?
Answer: 0.916 (inactive)

Question: And the normalized growth (locus YER111C, strain swi4, stronger effect = lower value)?
Answer: 0.954 (inactive)

Question: And the normalized growth (locus YER155C, strain BEM2 (second series), stronger effect = lower value)?
Answer: 0.555 (active)

Question: And the normalized growth (locus YER155C, strain BEM2, stronger effect = lower value)?
Answer: 0.991 (inactive)

Question: What about the normalized growth (locus YER167W, strain BCK2, stronger effect = lower value) of the same compound?
Answer: 0.93 (inactive)

Question: And the normalized growth (locus YFR010W, strain ubp6, stronger effect = lower value)?
Answer: 0.994 (inactive)

Question: What about the normalized growth (locus YGL078C, strain dbp3, stronger effect = lower value) of the same compound?
Answer: 0.961 (inactive)

Question: And the normalized growth (locus YGL086W, strain mad1, stronger effect = lower value)?
Answer: 0.743 (active)

Question: And the normalized growth (locus YGL167C, strain pmr1, stronger effect = lower value)?
Answer: 0.94 (inactive)

Question: What about the normalized growth (locus YGL173C, strain kem1, stronger effect = lower value) of the same compound?
Answer: 0.91 (inactive)

Question: What about the normalized growth (locus YGL227W, strain vid30, stronger effect = lower value) of the same compound?
Answer: 0.999 (inactive)

Question: And the normalized growth (locus YGL240W, strain doc1, stronger effect = lower value)?
Answer: 0.906 (inactive)

Question: And the normalized growth (locus YGL248W, strain PDE1, stronger effect = lower value)?
Answer: 0.968 (inactive)

Question: What about the normalized growth (locus YGL253W, strain hxk2, stronger effect = lower value) of the same compound?
Answer: 0.879 (active)

Question: What about the normalized growth (locus YGR078C, strain PAC10, stronger effect = lower value) of the same compound?
Answer: 0.898 (inactive)

Question: What about the normalized growth (locus YGR135W, strain pre9, stronger effect = lower value) of the same compound?
Answer: 0.731 (active)

Question: And the normalized growth (locus YGR229C, strain SMI1, stronger effect = lower value)?
Answer: 1.02 (inactive)

Question: And the normalized growth (locus YGR252W, strain gcn5, stronger effect = lower value)?
Answer: 0.924 (inactive)

Question: And the normalized growth (locus YHR013C, strain ard1, stronger effect = lower value)?
Answer: 1.06 (inactive)

Question: And the normalized growth (locus YHR027C, strain rpn1, stronger effect = lower value)?
Answer: 0.97 (inactive)

Question: What about the normalized growth (locus YHR030C, strain SLT2, stronger effect = lower value) of the same compound?
Answer: 0.925 (inactive) and 0.973 (inactive)

Question: What about the normalized growth (locus YHR079C, strain IRE1 (second series), stronger effect = lower value) of the same compound?
Answer: 0.85 (active)

Question: What about the normalized growth (locus YHR079C, strain IRE1, stronger effect = lower value) of the same compound?
Answer: 0.984 (inactive)

Question: What about the normalized growth (locus YHR094C, strain hxt1, stronger effect = lower value) of the same compound?
Answer: 0.907 (active)

Question: And the normalized growth (locus YHR129C, strain ARP1, stronger effect = lower value)?
Answer: 0.973 (inactive)

Question: And the normalized growth (locus YHR142W, strain chs7, stronger effect = lower value)?
Answer: 0.85 (active)

Question: What about the normalized growth (locus YHR200W, strain rpn10, stronger effect = lower value) of the same compound?
Answer: 0.884 (active)

Question: What about the normalized growth (locus YIL066C, strain RNR3, stronger effect = lower value) of the same compound?
Answer: 0.902 (inactive)

Question: What about the normalized growth (locus YIL073C, strain SPO22, stronger effect = lower value) of the same compound?
Answer: 0.893 (inactive)

Question: What about the normalized growth (locus YIL125W, strain kgd1, stronger effect = lower value) of the same compound?
Answer: 0.958 (inactive)

Question: And the normalized growth (locus YIR030C, strain dcg1, stronger effect = lower value)?
Answer: 0.922 (active)

Question: What about the normalized growth (locus YJL092W, strain hpr5, stronger effect = lower value) of the same compound?
Answer: 0.969 (inactive)

Question: What about the normalized growth (locus YJL095W, strain BCK1 (second series), stronger effect = lower value) of the same compound?
Answer: 0.869 (active)

Question: What about the normalized growth (locus YJL095W, strain BCK1, stronger effect = lower value) of the same compound?
Answer: 0.777 (active) and 0.981 (inactive)

Question: What about the normalized growth (locus YJL115W, strain asf1, stronger effect = lower value) of the same compound?
Answer: 0.98 (inactive)

Question: What about the normalized growth (locus YJL129C, strain trk1, stronger effect = lower value) of the same compound?
Answer: 0.865 (active)

Question: What about the normalized growth (locus YJL134W, strain LCB3, stronger effect = lower value) of the same compound?
Answer: 0.98 (inactive)

Question: What about the normalized growth (locus YJL154C, strain vps35, stronger effect = lower value) of the same compound?
Answer: 0.986 (inactive)

Question: And the normalized growth (locus YJL164C, strain tpk1, stronger effect = lower value)?
Answer: 0.929 (inactive)

Question: And the normalized growth (locus YJL166W, strain qcr8, stronger effect = lower value)?
Answer: 0.916 (inactive)

Question: And the normalized growth (locus YJL168C, strain set2, stronger effect = lower value)?
Answer: 0.934 (inactive)

Question: And the normalized growth (locus YJL187C, strain SWE1 (second series), stronger effect = lower value)?
Answer: 0.96 (inactive)

Question: What about the normalized growth (locus YJL187C, strain SWE1, stronger effect = lower value) of the same compound?
Answer: 0.969 (inactive)

Question: What about the normalized growth (locus YJR043C, strain POL32, stronger effect = lower value) of the same compound?
Answer: 0.986 (inactive)

Question: And the normalized growth (locus YJR066W, strain TOR1, stronger effect = lower value)?
Answer: 0.93 (inactive)
